Assay outcomes: PubChem BioAssay, National Center for Advancing Translational Sciences (NCATS)
Rango-impB inh = Rango-importin beta binding inhibition. Q14974. Rango CFP/YFP FRET sensor + importin beta, 45 min. Potency, µM (top dose mostly 92.2 µM). hit rate 0.031% among 340,000; calls by dose curve; note: nearly all actives have a fitted effect of over 15% in size
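Inhibition scored from the CFP 486 nm/YFP 530 nm FRET ratio 45 min after adding 0.125 microM importin beta to 50 nM Rango biosensor preincubated 5 min with compound (room temperature, PBS with DTT, Tween-20, BSA). No-importin wells as positive control.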
Rango dissoc inh = inhibition of RanGTP-driven Rango-importin beta dissociation | Biochemical FRET Rango-importin beta, RanGTP-induced dissociation | Potency, µM (top dose mostly 46.1 µM) | hit rate 0.071% among 340,000 | AID 540253; calls by dose curve; note: nearly all actives have a fitted effect of over 45% in size
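Two FRET readings bracket the reaction: one 5 min after compound meets Rango–importin beta, another 45 min after RanGTP-RCC1 (0.6 uM Ran, 0.2 uM RCC1, 2 mM GTP) is added. Only the second defines inhibition.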
VDR inh = vitamin D3 receptor (human) inhibition; VDR-SRC2-3 peptide fluorescence polarization, 2 h; P11473; Potency, µM, most hits filed as inhibitors; hit rate 0.93% among 400,000
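Compounds are added to VDR with labelled SRC2-3 coactivator peptide and held 2 h at room temperature. Inhibition of the VDR–peptide interaction is then read as a change in fluorescence polarization.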
PI5P4Ka inh = PI5P4K alpha (human) kinase inhibition; P48426; PI5P4Kalpha enzyme, ADP-Glo luminescence, 60 min; hits give low values; max response, %; hit rate 1.2% among 330,000; active = max response of -50% or lower; inconclusive = between -30% and -50%; inactive = -30% or higher; note: value at the top dose of about 77 µM
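Human PI5P4Kalpha with substrate in 0.038 M HEPES pH 7.4, 0.28 mM EGTA, 0.1% CHAPS, 5% DMSO; reaction started with 5 microM ATP (final), 60 min at room temperature. ADP formed read by ADP-Glo luminescence.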
PLK1 PBD inh = blocks phosphopeptide binding to human PLK1 polo-box domain | Potency, µM, most hits filed as inhibitors | Plk1 PBD binding of FITC phosphopeptide, fluorescence polarization | AID 720504 | hit rate 2.8% among 360,000; note: series mostly up to about 57 µM; nearly all actives have a fitted effect of over 65% in size
KAT2A inh = inhibitors of human GCN5L2 histone acetyltransferase. Potency, µM (top dose mostly 58.9 µM), most hits filed as inhibitors. hit rate 0.21% among 390,000. GCN5L2 HAT assay, ThioGlo1 CoA-SH fluorescence. AID 504327. Q92830
Target sequence (Q92830 whole entry, looked up): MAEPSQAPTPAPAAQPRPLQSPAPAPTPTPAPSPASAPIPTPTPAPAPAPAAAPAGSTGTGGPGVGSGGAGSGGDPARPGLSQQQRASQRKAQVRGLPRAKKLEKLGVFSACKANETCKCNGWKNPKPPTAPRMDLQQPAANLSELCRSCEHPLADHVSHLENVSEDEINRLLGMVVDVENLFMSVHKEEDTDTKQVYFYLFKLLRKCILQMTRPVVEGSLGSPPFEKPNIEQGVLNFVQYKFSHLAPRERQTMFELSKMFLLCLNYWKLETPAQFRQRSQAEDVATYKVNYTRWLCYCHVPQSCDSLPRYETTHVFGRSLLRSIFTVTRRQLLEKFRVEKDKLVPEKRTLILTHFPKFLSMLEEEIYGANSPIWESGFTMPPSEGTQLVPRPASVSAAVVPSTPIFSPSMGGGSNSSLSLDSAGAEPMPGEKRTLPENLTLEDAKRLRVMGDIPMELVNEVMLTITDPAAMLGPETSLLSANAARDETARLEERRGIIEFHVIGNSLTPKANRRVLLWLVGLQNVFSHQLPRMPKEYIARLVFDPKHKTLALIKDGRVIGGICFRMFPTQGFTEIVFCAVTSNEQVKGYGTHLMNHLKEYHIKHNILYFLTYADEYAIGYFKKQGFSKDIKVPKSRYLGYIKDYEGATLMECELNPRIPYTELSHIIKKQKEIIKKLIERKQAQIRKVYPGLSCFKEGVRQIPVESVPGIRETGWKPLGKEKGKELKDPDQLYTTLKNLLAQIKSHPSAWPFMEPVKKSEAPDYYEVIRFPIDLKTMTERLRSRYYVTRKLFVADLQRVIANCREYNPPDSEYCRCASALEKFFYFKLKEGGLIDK
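GCN5L2 (20nM final) in 50mM HEPES, 0.1mM EDTA pH 7.5, 0.01% Tween-20 was preincubated 15 min at room temperature with compound, then given ThioGlo1 (50uM), H3(1-25) peptide (75uM) and acetyl-CoA (70uM); CoA-thiol fluorescence (Ex340/Em540) was read at 0 and 20 min.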
TbPYK confirm = confirmation of Trypanosoma brucei pyruvate kinase inhibitors; shares compounds with PLK1 PBD inh; recombinant TbPYK, Kinase-Glo ATP luminescence; Potency, µM (doses to about 76.9 µM), most hits filed as inhibitors; hit rate 67% among 890; note: nearly all actives have a fitted effect of over 70% in size
TbPYK ADP-Glo = TbPYK inhibition, orthogonal confirmation | shares compounds with PLK1 PBD inh | AID 720584 | recombinant TbPYK, ADP-Glo luminescence, 60 min | Potency, µM (top dose mostly 76.9 µM), actives largely listed as inhibitors | hit rate 62% among 890; note: nearly all actives have a fitted effect of over 75% in size
Of the large screens only hits and unclear results are named; the others gave an inactive call (follow-up assays come after a bar, where shown); [ ] = another dose, or the depositor's remark. The list is not random: actives were taken first. Their share in the collection is about 3.6%. Unless noted, calls come from the whole dose curve; as a rule, active = well fitted curve in the direction sought with a large enough effect; inconclusive = small, poorly fitted or top-dose-only effect, or another doubt; inactive = no such curve, though single readings can be large; an effect the other way counts as inactive or inconclusive.

COC(=O)NNC(=O)C12CC3CC(CC(C3)C1)C2	none
CN1CCN(C(=O)c2ccccc2NC(=O)c2ccccc2Br)CC1	none
CC1(C)Cc2ccccc2C(Nn2cnnc2)=N1	none (no result: PI5P4Ka inh)
Brc1ccc(-c2csc(NC3=NCCCCC3)n2)cc1	KAT2A inh inconclusive
CCCN1C(=O)S/C(=C\c2ccc(N3CCOCC3)o2)C1=O	Rango-impB inh inconclusive, Rango dissoc inh inconclusive, VDR inh 32µM | TbPYK confirm inconclusive | TbPYK ADP-Glo 40µM
COc1ccc(N2C(=O)/C(=C/c3cccs3)NC2=S)cc1	Rango-impB inh inconclusive, Rango dissoc inh 16µM[inhibitor], VDR inh inconclusive, PI5P4Ka inh inconclusive, PLK1 PBD inh 2.7µM, KAT2A inh inconclusive | TbPYK confirm 8.9µM | TbPYK ADP-Glo 13µM
COc1ccc(N=C(NN)c2ccc3ccccc3n2)cc1	PLK1 PBD inh 12µM | TbPYK confirm 13µM | TbPYK ADP-Glo inconclusive
CCN1/C(=C/c2ccc3ccccc3[n+]2CC)C=Cc2ccccc21	Rango-impB inh inconclusive, PI5P4Ka inh inconclusive | TbPYK confirm 11µM | TbPYK ADP-Glo inconclusive
COc1cccc(CNc2ncnc3c2nnn3C)c1	none (no result: Rango-impB inh, Rango dissoc inh, PI5P4Ka inh, PLK1 PBD inh)
CCOC(=O)c1cccc(Nc2nc(C(=O)OCC)nc3ccccc23)c1	none (no result: Rango-impB inh, Rango dissoc inh, PI5P4Ka inh, PLK1 PBD inh)
COc1cc(N=c2ssnc2Cl)c(OC)cc1Cl	VDR inh 16µM, PI5P4Ka inh -68, PLK1 PBD inh 1.7µM, KAT2A inh 11µM | TbPYK confirm 4.5µM | TbPYK ADP-Glo 6.3µM
CCOC(=O)c1sc(NC(=O)CSc2nc(C)cc(C)c2C#N)c(C#N)c1C	Rango-impB inh inconclusive, Rango dissoc inh inconclusive
Cc1cccc(-c2nn(C(=S)Nc3ccccc3)cc2-c2ccnc3ccccc23)n1	VDR inh inconclusive (no result: Rango-impB inh, Rango dissoc inh, PI5P4Ka inh, PLK1 PBD inh)
Cc1cc(OCC(=O)Nc2ccc(C(=O)OC3CCCCC3)cc2)cc(C)c1Cl	none (no result: Rango-impB inh, Rango dissoc inh, PI5P4Ka inh, PLK1 PBD inh)
COc1cc(/C=C2\SC(c3ccc(C)cc3)=NC2=O)cc(OC)c1O	Rango-impB inh inconclusive, VDR inh inconclusive (no result: PI5P4Ka inh) | TbPYK confirm 35µM | TbPYK ADP-Glo inconclusive
C=CCn1c(CNc2ccc(C)cc2)nnc1SCC(=O)N/N=C/c1ccc(O)cc1O	none
O=C(/C=C/c1ccc(O)c(O)c1)c1ccc(O[C@@H]2O[C@H](CO)[C@@H](O)[C@H](O)[C@H]2O)c(O)c1O	VDR inh inconclusive (no result: Rango-impB inh, Rango dissoc inh, PI5P4Ka inh, PLK1 PBD inh)
CC1(C)CC(=O)C(C(c2ccco2)C2C(=O)CC(C)(C)CC2=O)C(=O)C1	VDR inh inconclusive, PLK1 PBD inh 6.7µM | TbPYK confirm 11µM | TbPYK ADP-Glo inconclusive
COC(=O)CCC(=O)OC1(C)C(=O)C2=CN(C(CO)CO)C(c3ccc(OC)cc3)=CC2=C(Br)C1=O (stereo not drawn)	none (no result: Rango-impB inh, Rango dissoc inh, VDR inh, PI5P4Ka inh, PLK1 PBD inh)
CC(=O)n1cc(Nc2ccc([N+](=O)[O-])cc2)c2ccccc21	none
COc1ccc(OC)c(N=c2ssnc2Cl)c1	Rango dissoc inh inconclusive, VDR inh inconclusive, PI5P4Ka inh -64, PLK1 PBD inh 2.7µM, KAT2A inh 28µM | TbPYK confirm 16µM | TbPYK ADP-Glo 14µM
O=C(NCC(c1cccs1)S(=O)(=O)c1cccs1)c1ccccc1 (stereo not drawn)	none (no result: Rango-impB inh, Rango dissoc inh, PI5P4Ka inh, PLK1 PBD inh)
CC(=O)SC(C[N+](=O)[O-])c1cn(C(C)=O)c2ccccc12 (stereo not drawn)	Rango-impB inh inconclusive, VDR inh 45µM, PLK1 PBD inh 4.2µM | TbPYK confirm inconclusive | TbPYK ADP-Glo inconclusive
COc1ccc(CNc2ncnc3ccc(-c4ccccc4CN(C)C)cc23)c(OC)c1	none (no result: Rango-impB inh, Rango dissoc inh, PI5P4Ka inh, PLK1 PBD inh)
Cc1ccc(C2=NC(=O)/C(=C/c3cc(O)c(O)c(Br)c3)S2)cc1	Rango-impB inh inconclusive, Rango dissoc inh inconclusive, VDR inh inconclusive, PI5P4Ka inh -82, PLK1 PBD inh inconclusive, KAT2A inh inconclusive | TbPYK confirm 32µM | TbPYK ADP-Glo inconclusive
CCOC(=O)CNC(=O)CSc1nnc(-c2ccccc2)n1Cc1ccco1	none | TbPYK confirm 2.2µM | TbPYK ADP-Glo 1.4µM
